PLK1 PBD inh: qHTS for Inhibitors of PLK1-PDB (polo-like kinase 1 - polo-box domain): Primary Screen; Serine/threonine-protein kinase PLK1 (Homo sapiens), P53350; Plk1 PBD binding of FITC phosphopeptide, fluorescence polarization; Potency, µM, inactives show max response, negative = inhibition, most hits filed as inhibitors; 360,000 tested, 2.8% active; note: potency is the fitted concentration of half-maximal effect; series mostly up to about 57 µM; nearly all actives have a fitted effect of over 65% in size
CCT modulator: High-Throughput Screening for Modulators of Cytosolic Chaperonin Activity; purified chaperonin ATPase assay, HTRF ADP detection, 30 min; activity change, % (test concentration not listed), hits read low; 360,000 tested, 0.3% active; in the data active = activity change below about -30%
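Nucleotide hydrolysis assay: TRiC at 20–40 nM final (set by batch activity) with 10 uM ATP, 30 min at 37 °C, in presence of 76 uM compound. Detection by competitive ADP HTRF, 30 min ambient.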
Sfp PPTase inh: qHTS Assay for Inhibitors of Bacillus subtilis Sfp phosphopantetheinyl transferase (PPTase) | 4'-phosphopantetheinyl transferase ffp (Bacillus subtilis), Q9F4F7 | Biochemical Sfp PPTase activity, qHTS | Potency, µM, for the others: largest response in the series, negative = inhibition, hits mostly inhibitors | 310,000 tested, 3.5% active;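 note: the enzyme is Sfp with the accession as filed and its product quenches rhodamine fluorescence; potency is the fitted concentration of half-maximal effect; 0% = enzyme reaction without inhibitor and -100% = no enzyme wells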
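Sfp 15 nM + cpd, 15 min RT; start w/ rhodamine-CoA 5 uM, BHQ-2-YbbR 12.5 uM (final); 50 mM Hepes pH 7.6, 10 mM MgCl2, 0.01% NP-40, 0.01% BSA; read 525/598 nm at 0 and 30 min.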
Mm-Cpn inhibitor: Inhibitors of TCP-1 ring complex (TRiC) of Methanococcus maripaludis (MmCpn): qHTS; Chaperonin Mm-Cpn (Methanococcus maripaludis); purified Mm-Cpn ATPase, ADP Transcreener TR-FRET; Potency, µM (doses to about 76.9 µM), for inactives: at the top dose activity, negative = inhibition, usual class: inhibitors; 330,000 tested, 0.031% active; AID 504842, 2011; note: potency is the fitted concentration of half-maximal effect; nearly all actives have a fitted effect of over 80% in size
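ATP (10 uM final) was added to archaeal chaperonin (25 nM final) after 10 min exposure to test compound at 37°C; after 30 min further incubation, ADP was detected by competitive TR-FRET.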
G9a block: qHTS Assay for Inhibitors of Histone Lysine Methyltransferase G9a; Histone-lysine N-methyltransferase EHMT2 (Homo sapiens), Q96KQ7; G9a H3K9 monomethylation, AlphaScreen, 2 h; Potency, µM (top dose mostly 102 µM), inactives show top-dose activity, negative = inhibition, actives largely listed as inhibitors; 350,000 tested, 8.8% active; AID 504332, 2011; note: potency is the fitted concentration of half-maximal effect; nearly all actives have a fitted effect of over 75% in size
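Chemiluminescent proximity detection of H3K9 monomethylation, read after 10 min bead incubation in the dark. Reaction: 20 nM G9a, 500 nM biotin-H3K9 peptide, 20 uM SAM cofactor, 2 h, room temperature, following 15 min enzyme-compound preincubation.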
VDR inh: Inhibitors of the vitamin D receptor (VDR): qHTS | Potency, µM, for inactives: max response, negative = inhibition, hits mostly inhibitors | VDR-SRC2-3 peptide fluorescence polarization, 2 h | AID 504847, 2011 | 400,000 tested, 0.93% active; note: potency is the fitted concentration of half-maximal effect
Target sequence (P11473 whole entry, looked up): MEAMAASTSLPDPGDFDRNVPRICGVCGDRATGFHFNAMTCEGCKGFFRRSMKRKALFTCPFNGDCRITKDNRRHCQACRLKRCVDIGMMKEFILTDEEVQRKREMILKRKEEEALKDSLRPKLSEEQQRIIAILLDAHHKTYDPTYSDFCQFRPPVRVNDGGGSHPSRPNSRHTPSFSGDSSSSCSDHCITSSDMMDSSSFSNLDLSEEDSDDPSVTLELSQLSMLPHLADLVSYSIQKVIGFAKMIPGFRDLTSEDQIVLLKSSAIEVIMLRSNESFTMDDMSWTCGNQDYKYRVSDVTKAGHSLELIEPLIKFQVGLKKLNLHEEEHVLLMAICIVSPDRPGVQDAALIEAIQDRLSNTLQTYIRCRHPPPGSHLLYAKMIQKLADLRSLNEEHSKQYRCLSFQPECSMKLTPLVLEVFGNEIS
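Fluorescence polarization assay of small-molecule disruption of VDR binding to coregulator peptide SRC2-3. Compounds and controls pin-transferred, then read after 2 h incubation at ambient room temperature.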
Numbers without * were called inactive; ? = inconclusive; · = not tested or not shown; [ ] = remark or other dose. This is a sample that favours compounds with a hit; in the whole collection about 10% have one here. Unless noted, calls come from the whole dose curve; as a rule, active = well fitted curve in the direction sought with a large enough effect; inconclusive = small, poorly fitted or top-dose-only effect, or another doubt; inactive = no such curve, though single readings can be large; an effect the other way counts as inactive or inconclusive. Unless noted, % is set by controls: 0 for no effect and ±100 for the full control effect.

SMILES	PLK1 PBD inh	CCT modulator	Sfp PPTase inh	Mm-Cpn inhibitor	G9a block	VDR inh
N#Cc1c(Nc2ccccc2C(F)(F)F)s[nH]c1=O	27µM*	-1	3.5µM*	-2%	14µM*	?
Cc1ccc(C(=O)NC(=S)Nc2cccc3nsnc23)cc1	-29%	-2	14µM*	-7%	6.3µM*	-16%
Cc1ccc(S(=O)(=O)c2cn(Cc3ccccc3Cl)c3ccc(F)cc3c2=O)cc1	·	·	·	·	6%[59 µM]	-11%
Cc1ccc(CSc2nc3cccnc3n2Cc2nc(-c3ccccc3F)oc2C)cc1	·	·	·	·	?	8%
Cc1nc(CSc2nnc(C)s2)cs1	-5%	0	0%	-3%	45µM*	8%
CCC(CC)C(=O)c1c[nH]c(C(=O)NCCc2ccccn2)c1	27µM*	2	9%	2%	37%[12.7 µM]	8%
CCC(=O)N1CCCc2cc(S(=O)(=O)N3CCC(C(=O)Nc4ccccc4CC)CC3)ccc21	·	·	·	·	17%[59 µM]	-5%
CN(CC(=O)Nc1ccc(S(N)(=O)=O)cc1)C1CCCCC1	0%	1	-7%	3%	-4%	6%
CCOc1ccccc1CNC(=O)c1cc2n(n1)CCCN(Cc1ccc(C)cc1)C2=O	·	·	·	·	15%[59 µM]	3%
CCOc1cc(C(=O)N2CC(=O)Nc3ccc(C)cc3C2c2ccccc2)cc(OCC)c1OCC (stereo not drawn)	·	·	·	·	6%[59 µM]	-9%
CC(C)=C(C#N)c1nc2ccccc2s1	-7%	0	0%	0%	-13%	8%
O=C1CC(=O)c2c1cccc2[N+](=O)[O-]	·	·	79µM*	-1%	10µM*	·
CCNC(=S)NNC(=O)c1cccn(Cc2ccc(Cl)cc2Cl)c1=O	-13%	-2	13%	0%	?	-3%
Cc1csc(NC(=O)CSc2sc3c(O)cc(=O)[nH]c3c2C#N)n1	?	-1	?	-19%	50µM*	19%
Cc1cccc(NC(=O)Nc2nnc(N(C)Cc3ccccc3)s2)c1	·	·	·	·	17%[59 µM]	14%
O=C(O)c1cccc(S(=O)(=O)N2CCN(C(c3ccccc3)c3ccccc3)CC2)c1	-9%	-1	6%	-1%	35µM*	1%
COc1ccc(C(=O)Nc2ccnn2C2CCN(Cc3cnn(C)c3)CC2)cc1	27µM*	0	5%	3%	29%	-15%
Cc1ccc(C)c(NS(=O)(=O)c2cc3c(cc2C)n(C)c(=O)c(=O)n3C)c1	·	·	·	·	9%[59 µM]	11%
CCOc1ccc(Oc2nc(Nc3ccc(C)cc3)nc(N(C)C)n2)nn1	21µM*	-1	-10%	0%	-14%[2.33 µM]	-11%
Oc1cccc(/C=N/N(Cc2ccccc2)c2ccccc2)c1	-1%	-2	19%	1%	-20%	5%
Nc1ccc(O)cc1C(=O)OCC(=O)c1ccc(C2CCCCC2)cc1	5%	-2	-20%	2%	45µM*	-21%
O=C(COc1ccccc1Cl)Nc1ccc(S(=O)(=O)N2CCOCC2)cc1	0%	-1	-8%	0%	-10%	-3%
O=C(CN1C(=O)/C(=C2\SC(=S)N(C3CCS(=O)(=O)C3)C2=O)c2ccccc21)Nc1ccccc1 (stereo not drawn)	-13%	1	28µM*	2%	25µM*	-25%
COc1ccc(Br)cc1CN1CCCC(C(=O)N2CCCCC2)C1 (stereo not drawn)	-2%	-1	-16%	-1%	10µM*	-15%
COc1ccc(C(=O)N2CCCC(CCC(=O)NCc3ccc(F)c(F)c3)C2)o1 (stereo not drawn)	?	1	56µM*	-3%	?	?
COC(=O)c1ccc(NC(=O)N2CCN(Cc3cc(=O)n4nc(-c5ccc(C)cc5)sc4n3)CC2)cc1	·	·	·	·	21%[59 µM]	5%
